Reference: PubChem BioAssay (Tox21)
Several values for one entry are separate records, joined by “and”; a condition that tells them apart may be missing. Equal values may be shown once. Records with an inconclusive call do not appear. A call without a number means that no potency is given here. Activity calls are given as the source filed them. Calls come from the whole dose curve; as a rule, active = well fitted cell-killing curve with a large enough effect in the repeat runs; inconclusive = weak or mixed curves, or effect the other way; inactive = flat fitted curve, though single readings scatter.

Experiments:
[1] = cAMP Responsive Elements (CRE) small molecule antagonists, cell-based qHTS assay: qHTS cell viability counter screen (AID 2060913); conditions: CRE-bla HEK293T viability, CellTiter-Glo luminescence, 5 h; series mostly up to 92.4 µM; note: nearly all actives have a fitted effect of over 40% in size
Method in brief: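 HEK293T CRE-bla, 2,000 cells/well, 18 h preincubation; cpd in DMSO + NKH477 0.25 uM final, 3 h 37 C/5% CO2; LiveBLAzer 2 h RT, then CellTiter-Glo 30 min RT, luminescence.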

[2] = cAMP Responsive Elements (CRE) small molecule agonists, cell-based qHTS assay: qHTS cell viability counter screen (AID 2060914); conditions: CRE-bla HEK293T viability, CellTiter-Glo luminescence, 5 h; series mostly up to 92.4 µM; note: nearly all actives have a fitted effect of over 50% in size
Method in brief: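 Luminescence read-out (CellTiter-Glo, 30 min RT) of ATP-based viability in CRE-bla HEK 293T cells, run in the same wells as the β-lactamase reporter assay after 3 h compound treatment at 37 °C.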
Potency is the fitted concentration of half-maximal effect.

| SMILES | Potency [1] | Potency [2] |
| --- | --- | --- |
| CC1=C(C(=O)Nc2ccccc2)S(=O)(=O)CCO1 | inactive | inactive |
| CC(C)N(CCC(C(N)=O)(c1ccccc1)c1ccccn1)C(C)C (stereo unspecified) | inactive | inactive |
| CCOP(=O)(OCC)Oc1ccc([N+](=O)[O-])cc1 | inactive | inactive |
| CC(Cl)(Cl)[N+](=O)[O-] | inactive | inactive |
| CC(Oc1ccc(Cl)cc1Cl)C(=O)O (stereo unspecified) | inactive | inactive |
| Nc1nc(N)c(N)c(N)n1 |  | inactive |
| c1ccc(OP(Oc2ccccc2)Oc2ccccc2)cc1 | inactive | inactive |
| S=C=S | inactive | inactive |
| C#CCN(C)[C@H](C)Cc1ccccc1 | inactive | inactive |
| C=CCO |  | inactive |
| CN[C@@H](C)[C@H](O)c1ccccc1 | inactive | inactive |
| CCCCOCN(C(=O)CCl)c1c(CC)cccc1CC |  | inactive |
| CCCCC#N |  | inactive |
| COc1c(C(C)(C)C)cc([N+](=O)[O-])c(C)c1[N+](=O)[O-] | inactive | inactive |
| O=[N+]([O-])c1ccc(CCl)cc1 | inactive | inactive |
| CCCCCCCCCCCCCCCC[N+](C)(C)C | 54.5 µM (active) | 29.5 µM (active) and 61.1 µM (active) and 26.6 µM (active) |
| COCc1cnc(C2=NC(C)(C(C)C)C(=O)N2)c(C(=O)O)c1 (stereo unspecified) |  | inactive |
| Nc1cc2c3c(c1)C(c1ccccc1)=N[C@@H](NC(=O)c1cccnc1)C(=O)N3CC2 | inactive | inactive |
| O=P(OCCCl)(OCCCl)OCCCl |  | inactive |
| Cc1ccc2c(c1N)C(=O)c1ccccc1C2=O | inactive | inactive |
| Clc1cccc(C(Cl)(Cl)Cl)n1 | inactive | inactive |
